Screening results: PubChem BioAssay, National Center for Advancing Translational Sciences (NCATS)
L3MBTL1 block – L3MBTL1 (human) inhibition; Q9Y468; AlphaScreen L3MBTL1–H3K9me1 peptide binding; Potency, µM (top dose mostly 57.1 µM), actives largely listed as inhibitors; 230,000 tested, 0.66% active; AID 485360; also: nearly all actives have a fitted effect of over 60% in size
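Read-out is AlphaScreen signal from streptavidin donor and nickel chelate acceptor beads (10 ug/mL final each) bridging L3MBTL1 (50 nM) and biotinylated K9-monomethylated H3(1-15) peptide (75 nM), after 30 min compound exposure at room temperature.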
Sfp inh – Sfp phosphopantetheinyl transferase inhibition. Q9F4F7. Biochemical Sfp PPTase activity, qHTS. Potency, µM, usual class: inhibitors. 310,000 tested, 3.5% active. AID 1490;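 also: the enzyme is Sfp with the accession as filed and its product quenches rhodamine fluorescence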
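Fluorescence-quenching assay: 15 nM Sfp-PPTase preincubated 15 min at room temperature with compound, then 5 uM rhodamine-CoA and 12.5 uM BHQ-2-labelled YbbR peptide added. Fluorescence (ex 525/em 598 nm) read at start and after 30 min; difference gives rate.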
BAZ2B block – inhibitors of human BAZ2B bromodomain | AlphaScreen BAZ2B-H3K14Ac peptide displacement | Potency, µM (top dose mostly 114 µM), most hits filed as inhibitors | 360,000 tested, 4.4% active | AID 504333; also: nearly all actives have a fitted effect of over 60% in size
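AlphaScreen displacement: compounds (up to 110uM) incubated 30 min at room temperature with a preformed 50 nM BAZ2B/50 nM biotinylated H3K14Ac peptide complex in PBS pH 7.4 with Tween-20. Donor and acceptor beads at 10 ug/mL final added, 20 min light-protected before reading.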
JMJD2A Tudor inh – blocks the human JMJD2A Tudor domain; Potency, µM (top dose mostly 114 µM), actives largely listed as inhibitors; O75164; 390,000 tested, 4.4% active; AlphaScreen JMJD2A-Tudor / H3K4me3 peptide binding; also: nearly all actives have a fitted effect of over 50% in size
G9a block – G9a (human) methyltransferase inhibition | G9a H3K9 monomethylation, AlphaScreen, 2 h | 350,000 tested, 8.8% active | Q96KQ7 | Potency, µM (top dose mostly 102 µM), hits mostly inhibitors; also: nearly all actives have a fitted effect of over 75% in size
Target sequence (Q96KQ7 913-1193 limits assumed): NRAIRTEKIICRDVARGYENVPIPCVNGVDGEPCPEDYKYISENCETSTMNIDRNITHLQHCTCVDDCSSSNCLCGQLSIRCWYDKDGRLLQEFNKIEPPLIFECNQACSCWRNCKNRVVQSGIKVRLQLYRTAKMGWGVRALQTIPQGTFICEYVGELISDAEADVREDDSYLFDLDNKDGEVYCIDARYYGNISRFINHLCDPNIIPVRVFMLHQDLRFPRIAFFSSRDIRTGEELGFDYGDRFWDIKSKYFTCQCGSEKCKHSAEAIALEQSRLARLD
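Methyltransferase reactions run at room temperature for 2 h (20 nM enzyme, 500 nM biotin-H3K9 peptide, 20 uM SAM) after a 15 min compound preincubation; product detected by AlphaScreen beads and anti-H3K9me1 antibody.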
HP1b binding inh – inhibitors of HP1-beta chromodomain binding to methylated histone tails. 390,000 tested, 0.56% active. P83916. Potency, µM (titrated, usually from 114 µM), actives largely listed as inhibitors. AID 540317. AlphaScreen HP1-beta / biotin-H3K9me3 peptide binding; also: nearly all actives have a fitted effect of over 70% in size
Target sequence (P83916 whole entry, looked up): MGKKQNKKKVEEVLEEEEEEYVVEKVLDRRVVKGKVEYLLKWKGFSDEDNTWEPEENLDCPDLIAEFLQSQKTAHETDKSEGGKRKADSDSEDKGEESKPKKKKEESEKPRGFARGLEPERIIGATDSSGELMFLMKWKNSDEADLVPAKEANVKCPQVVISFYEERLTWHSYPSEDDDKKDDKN
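AlphaScreen: HP1-beta (50 nM) preformed 30 min with biotin-H3(1-18)K9me3 peptide (50 nM) in PBS pH 7.4, 0.01% Tween-20. Compound added for 30 min at RT, then streptavidin donor/nickel chelate acceptor beads (10 ug/mL) for 30 min.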
A number is an active result; [ ] = another dose, or the depositor's remark. Most compounds without a hit are left out; they make up all but 12% or so of the library. Calls follow the shape of the dose curve; as a rule, active = well fitted curve in the direction sought with a large enough effect; inconclusive = small, poorly fitted or top-dose-only effect, or another doubt; inactive = no such curve, though single readings can be large; an effect the other way counts as inactive or inconclusive.

Screening CCOC(=O)c1ccccc1NC(=O)CSc1nccn1Cc1ccco1 returned BAZ2B block inactive, JMJD2A Tudor inh inactive, G9a block inactive and HP1b binding inh inactive.
Screening Cc1cc(/C([O-])=C(/C(=S)Nc2ccc(F)cc2)[n+]2ccccc2)c(C)n1-c1ccc(F)cc1 returned L3MBTL1 block inactive, Sfp inh inconclusive, BAZ2B block 45µM, JMJD2A Tudor inh 50µM and G9a block inconclusive.
Screening CC(=O)Nc1cccc(N=NN2CCOCC2)c1 returned L3MBTL1 block inactive, Sfp inh inactive, BAZ2B block inactive, JMJD2A Tudor inh inactive and HP1b binding inh inactive.
`Fc1ccc(/C=N/n2c(-c3cccs3)n[nH]c2=S)cc1` gave L3MBTL1 block inactive, Sfp inh 50µM, BAZ2B block inactive, JMJD2A Tudor inh 32µM, G9a block 1.1µM and HP1b binding inh inactive.
`Cc1ccccc1OCc1nnc(SCC(=O)NC2CCCCC2)o1` gave Sfp inh inactive, BAZ2B block inactive, JMJD2A Tudor inh inactive, G9a block 50.1µM and HP1b binding inh inconclusive.
`O=C(Nc1ccccn1)Nc1cccs1` gave Sfp inh 50.1µM, BAZ2B block inconclusive, JMJD2A Tudor inh inactive, G9a block 56.2µM and HP1b binding inh inactive.
Screening CCN1CCN(C2=C(NS(=O)(=O)c3ccc(C)cc3)C(=O)c3ccccc3C2=O)CC1 returned Sfp inh inactive, BAZ2B block inconclusive, JMJD2A Tudor inh inactive, G9a block 40µM and HP1b binding inh inactive.
COc1cc(/C=N/NC(=O)c2ccncc2)ccc1OC(=O)c1cc(OC)c(OC)c(OC)c1 was read as Sfp inh inactive, BAZ2B block inactive, JMJD2A Tudor inh inactive, G9a block inactive and HP1b binding inh inactive.
For CCOC(=O)c1c(CN2CCOCC2)n(C)c2cc(Br)c(O)c(CN(C)C)c12 the results were L3MBTL1 block inactive, Sfp inh inactive, BAZ2B block inconclusive, JMJD2A Tudor inh inactive, G9a block 11µM and HP1b binding inh inactive.
`Nn1c(=O)c2ccccc2n2c(SCc3ccccc3)nnc12` gave L3MBTL1 block inactive, Sfp inh inactive, BAZ2B block inactive, JMJD2A Tudor inh inactive, G9a block inactive and HP1b binding inh inactive.
Screening ON1C(c2ccc(Cl)cc2Cl)N(O)[C@H]2CCCC[C@H]21 (stereo partly specified) returned L3MBTL1 block inactive, Sfp inh inactive, BAZ2B block inactive, JMJD2A Tudor inh inactive, G9a block 50.1µM and HP1b binding inh inactive.
CN1C(=O)C2C(c3ccc(N(C)C)cc3)NN(Cc3ccccc3)C2C1=O (stereo unspecified) was read as L3MBTL1 block inactive[11.4 µM], Sfp inh inactive, BAZ2B block 40µM, JMJD2A Tudor inh inconclusive, G9a block inconclusive and HP1b binding inh inconclusive.
For Cc1cccc(C2=N/C(=C\c3cccnc3)C(=O)O2)c1 the results were L3MBTL1 block inactive, Sfp inh inactive, BAZ2B block inactive, JMJD2A Tudor inh inactive, G9a block inconclusive and HP1b binding inh inactive.
COc1cc(CN2CCN(c3cccc(C)c3C)CC2)cc([N+](=O)[O-])c1O was read as L3MBTL1 block inactive, Sfp inh inactive, BAZ2B block 50µM, JMJD2A Tudor inh 2.2µM, G9a block 11µM and HP1b binding inh inconclusive.
For Cc1cc2c(s1)c1cnn(Cc3cc(F)c(F)c(F)c3)c(=O)c1n2C the results were JMJD2A Tudor inh inactive.
`CCOc1ccccc1NC1=C(Cl)C(=O)N(Cc2ccccc2)C1=O` gave Sfp inh inactive, BAZ2B block inconclusive, JMJD2A Tudor inh inactive[11.4 µM], G9a block inactive[12.7 µM] and HP1b binding inh inactive.
Cc1c(CN2CCN(CC(C)(C)C)C(CCO)C2)[nH]c2ccccc12 (stereo unspecified) was read as L3MBTL1 block inactive, Sfp inh inactive, BAZ2B block inactive, JMJD2A Tudor inh inactive, G9a block 71µM and HP1b binding inh inactive.
For CCC1=NN2C(=N)/C(=C/c3cc(C)n(Cc4ccccc4)c3C)C(=O)N=C2S1 the results were L3MBTL1 block inactive, Sfp inh inactive, BAZ2B block inactive, JMJD2A Tudor inh inactive, G9a block inactive and HP1b binding inh inactive.
`COc1ccccc1N1CCN(C(=O)C(=O)c2c(C)[nH]c3ccccc23)CC1` gave Sfp inh inactive, BAZ2B block inactive, JMJD2A Tudor inh inactive, G9a block inactive and HP1b binding inh inactive.
For Cc1sc(NC(=O)C2=COCCO2)nc1-c1ccc(F)cc1 the results were L3MBTL1 block inactive, BAZ2B block inactive, JMJD2A Tudor inh inactive, G9a block 79µM and HP1b binding inh inactive.
`Cn1c(C23CC4CC(CC(C4)C2)C3)n[nH]c1=S` gave L3MBTL1 block inactive, Sfp inh inactive, BAZ2B block inactive, JMJD2A Tudor inh 5.6µM, G9a block 22µM and HP1b binding inh inactive.
For COc1ccc(C(=O)C2CCCN(Cc3cccn3-c3cccnc3)C2)cc1OC (stereo unspecified) the results were L3MBTL1 block inactive, Sfp inh inactive, BAZ2B block inactive, JMJD2A Tudor inh inactive, G9a block inactive and HP1b binding inh inactive.
Screening Cc1ccc(CC(=O)Nc2c(C(=O)N3CCN(c4ccccc4F)CC3)oc3ccccc23)cc1 returned BAZ2B block inactive, JMJD2A Tudor inh inactive, G9a block inactive and HP1b binding inh inactive.
O=C(Nc1ccc(N2CCN(Cc3ccccc3Cl)CC2)cc1)c1cccnc1 was read as L3MBTL1 block inactive, Sfp inh inactive, BAZ2B block inactive, JMJD2A Tudor inh inactive, G9a block inconclusive and HP1b binding inh inactive.
Screening COc1ccc(/C=C2\CCCc3c2nc2ccccc2c3C(=O)OCC(=O)c2c(N)n(C)c(=O)n(C)c2=O)cc1 returned L3MBTL1 block inactive, Sfp inh inactive, BAZ2B block inactive and G9a block inactive.
Screening S=c1[nH]nc(-c2ccccc2)n1/N=C/c1cccc(Cl)c1 returned L3MBTL1 block inactive, Sfp inh inactive, BAZ2B block inactive, JMJD2A Tudor inh 71µM and HP1b binding inh inactive.
CC(=O)c1sc2nc(-c3ccc(C)cc3)c3c(c2c1N)CCCC3 was read as L3MBTL1 block inactive, Sfp inh 35µM, BAZ2B block inactive, JMJD2A Tudor inh inactive, G9a block inactive and HP1b binding inh inactive.
CCOCCCNCc1cccc(OC)c1 was read as L3MBTL1 block inactive, Sfp inh inactive, BAZ2B block inconclusive, JMJD2A Tudor inh 3.5µM, G9a block 4µM and HP1b binding inh inactive.
CSC1=NSC2=NC(=O)/C(=C\c3coc4ccccc4c3=O)C(=N)N12 was read as L3MBTL1 block inactive, Sfp inh inactive, BAZ2B block inconclusive, JMJD2A Tudor inh inactive, G9a block inconclusive and HP1b binding inh inactive.
Screening CCOc1ccc(CCNC(=O)CS(=O)Cc2nc(-c3ccccc3Cl)oc2C)cc1OCC (stereo unspecified) returned Sfp inh inactive, BAZ2B block inactive, JMJD2A Tudor inh inactive, G9a block inactive and HP1b binding inh inactive.
For CN(C)c1ccc(-c2cccc(C3CC=CC4C3C(=O)N(Cc3ccccc3)C4c3ccc(C(F)(F)F)cc3)c2)cc1 (stereo unspecified) the results were Sfp inh inactive, BAZ2B block inactive, JMJD2A Tudor inh inconclusive, G9a block inconclusive and HP1b binding inh inactive.
